Screening data (PubChem)
HT1080 IDH1KD tx – toxicity to HT-1080 IDH1 knockdown cells (counter line); HT-1080 IDH1 knockdown viability, ATP luminescence, 48 h; Potency, µM (doses to about 46.1 µM), inactives show top-dose activity, negative = toxicity, usual class: cytotoxic; hit rate 2% among 360,000;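 further: potency means the concentration at half of the fitted maximal effect; 0% = DMSO wells and -100% = cell-free medium wells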
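In this qHTS, HT-1080 cells depleted of IDH1 are exposed for 48 h at 37 °C to compound titrations. Toxicity is scored from CellTiter-Glo luminescence, with DMSO as full viability and medium alone as none.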
TDP1 cell CPT – DT40-hTDP1 cell growth loss with CPT | chicken DT40 Tdp1-/-;hTDP1 cells + 20 nM CPT, ATP luminescence, 48 h | Potency, µM (titrated, usually from 46.2 µM), for inactives: at the highest dose activity change, negative = growth inhibition, usual class: inhibitors | hit rate 12% among 420,000; further: potency means the concentration at half of the fitted maximal effect; nearly all actives have a fitted effect of over 55% in size
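Chicken DT40 Tdp1-/- cells complemented with human TDP1, 400 cells/well, exposed to compounds plus 20 nM camptothecin for at least 48 h at 37 C; viability read as ATP content by CellTiter-Glo luminescence.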
IL-1B inflam inh – inflammasome signaling inhibition, IL-1 beta readout; THP-1 LPS/ATP IL-1B secretion, AlphaLISA, 16 h; hits give low values; activity change, % at 57.5 µM; hit rate 4.7% among 360,000; AID 743279; in the data active means activity change below about -50%; inconclusive means mostly about -30% to -49%
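THP-1 cells pretreated 1 hr with compounds (up to 57.5 uM final), then stimulated with LPS (250 ng/mL final) plus ATP (1.25 mM final); secreted IL-1B measured by AlphaLISA after 16 hr, decreased signal indicating inhibition.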
DT40 TDP1 no CPT – qHTS for Inhibitors of human tyrosyl-DNA phosphodiesterase 1 (TDP1): qHTS in cells in absence of CPT; AID 686978, 2013; DT40 Tdp1-/- hTDP1 cells, no CPT, ATP luminescence, 48 h; hit rate 15% among 420,000; Potency, µM (highest dose often 46.2 µM), without a hit: at the top dose activity change, negative = growth inhibition, actives largely listed as inhibitors; further: potency means the concentration at half of the fitted maximal effect; nearly all actives have a fitted effect of over 55% in size
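Chicken DT40 Tdp1-/- cells stably complemented with human TDP1 were seeded at 400 cells/well with DMSO in place of 20 nM camptothecin. After compound pinning, cells grew at least 48 hr at 37 °C; viability read by CellTiter-Glo luminescence.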
12-LOX inh – blocks human arachidonate 12S-lipoxygenase. P18054. purified 12hLO, xylenol orange hydroperoxide absorbance. Potency, µM (titrated, usually from 108 µM), inactives show at the highest dose activity change, negative = inhibition, usual class: inhibitors. hit rate 1.1% among 580,000. AID 1671190; further: potency means the concentration at half of the fitted maximal effect
Target sequence (P18054 whole entry, looked up): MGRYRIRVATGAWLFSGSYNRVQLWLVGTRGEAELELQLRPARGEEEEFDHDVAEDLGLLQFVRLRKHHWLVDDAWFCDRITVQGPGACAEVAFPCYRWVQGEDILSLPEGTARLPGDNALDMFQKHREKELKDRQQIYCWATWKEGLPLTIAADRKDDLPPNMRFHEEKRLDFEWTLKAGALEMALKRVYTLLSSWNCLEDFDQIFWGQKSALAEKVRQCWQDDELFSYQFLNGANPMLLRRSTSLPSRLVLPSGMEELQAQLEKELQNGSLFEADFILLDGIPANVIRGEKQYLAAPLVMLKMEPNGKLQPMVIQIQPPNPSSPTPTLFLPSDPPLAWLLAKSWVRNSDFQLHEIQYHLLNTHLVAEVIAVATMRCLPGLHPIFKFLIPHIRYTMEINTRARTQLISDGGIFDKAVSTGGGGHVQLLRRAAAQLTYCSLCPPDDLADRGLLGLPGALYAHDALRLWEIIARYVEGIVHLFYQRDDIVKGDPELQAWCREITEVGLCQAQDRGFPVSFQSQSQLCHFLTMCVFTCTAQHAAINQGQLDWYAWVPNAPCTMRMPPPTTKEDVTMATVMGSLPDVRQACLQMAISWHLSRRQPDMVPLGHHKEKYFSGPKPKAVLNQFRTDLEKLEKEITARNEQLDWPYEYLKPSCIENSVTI
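Purified human 12hLO (150 nM final) in 25 mM Hepes, 0.01% Triton X-100, pH 7.0 was preincubated 15 min at room temperature with compound. Then 40 uM arachidonic acid was added, 30 min. Hydroperoxide was read by Fe-XO absorbance ratio 573/405 nm.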
HT1080NT lethal – kills 2HG-producing HT-1080-NT fibrosarcoma cells | HT-1080-NT fibrosarcoma viability, CellTiter-Glo ATP luminescence, 48 h | Potency, µM (doses to about 46.1 µM), inactives show top-dose activity, negative = less viability, usual class: cytotoxic | hit rate 1.6% among 360,000;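 further: NT is the 2HG producing partner of a matched IDH1 knockdown line; potency means the concentration at half of the fitted maximal effect; 0% = DMSO-treated cells and -100% = media-only wells without cells; nearly all actives have a fitted effect of over 55% in size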
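HT-1080-NT; 750 cells/well; 5% FBS RPMI; 48 h compound, 37 degrees C; CellTiter-Glo luminescence; curve fitting and curve-class assignment.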
* marks the source's active call; other numbers are inactive results; ? = inconclusive; . = not tested or not shown; [ ] = another dose, or the depositor's remark. Only a selection was taken, and hits are over-represented in it overall. Unless noted, the call rests on the fitted dose curve; in most records, active means well fitted curve in the direction sought with a large enough effect; inconclusive means small, poorly fitted or top-dose-only effect, or another doubt; inactive means no such curve, though single readings can be large; an effect the other way counts as inactive or inconclusive. Unless noted, on the % scale 0 is the no-effect control and ±100 the full control effect.

SMILES	HT1080 IDH1KD tx	TDP1 cell CPT	IL-1B inflam inh	DT40 TDP1 no CPT	12-LOX inh	HT1080NT lethal
Cn1nccc1C(=O)N1CCCN(C(=O)C2CC2)c2ccccc21	.	.	.	.	45%	.
CC(=O)c1c(C)[nH]c(C(=O)COc2ccccc2F)c1C	.	.	.	.	7%	.
CSc1nnc2c(n1)[nH]c1c(C)cccc12	2%	?	8	?	-11%	-5%
O=C1N(CCc2ccccc2)c2ccccc2C12CCN(Cc1ccncc1)C2 (configuration not stated)	.	.	.	.	53%	.
CC(C)Cc1nnc(NC(=O)c2cccc3c2ccn3C)s1	.	.	.	.	18%	.
Cc1c(C(=O)OC2CCC(C)CC2)[nH]c2c1C(=O)CC(c1ccc(N(C)C)cc1)C2 (configuration not stated)	.	-19%	.	-16%	-4%	.
CCOc1ccc(CCNC(=O)c2cnc3c(-c4ccc(F)cc4)c(C)nn3c2C)cc1OCC	.	16µM*	.	18µM*	-34%	.
COc1cccc(/C=N/Nc2nc(Nc3ccc([N+](=O)[O-])cc3)nc(N3CCCC3)n2)c1O	3.3µM*	8.2µM*	91	5.8µM*	7%	9.2µM*
COc1ccc(C)cc1Nc1nc(N)c2ccccc2n1	?	?	-93*	?	?	?
Cc1cccc(C)c1OCc1cc(C(=O)N2CCC(c3ccccc3)CC2)no1	-1%	?	?	?	?	-3%
CCCOc1ccc(F)cc1-c1cc(C(=O)Nc2cc(OC)ccc2OC)[nH]n1	-17%	-21%	9	-11%	-8%	?
O=C(Cn1nc(-c2ccccc2)c2cnc3ccc(F)cc3c21)NC1CCCC1	.	-19%	.	2%	-19%	.
CC(=O)Nc1cccc(NC(=O)C(C)N2c3cccc4cccc(c34)S2(=O)=O)c1 (configuration not stated)	-10%	0%	2	-20%	-8%	-12%
CCOC(=O)C1(CCCc2ccccc2)CCN(C(=O)CCc2cnn(C)c2)CC1	-19%	?	0	?	-5%	-15%
COc1cc2ccc(=O)oc2c(OC)c1OC	.	-5%	.	-12%	.	.
Cc1nn(C)c(C)c1N1C(=O)c2cccc3c(Br)ccc(c23)C1=O	?	18µM*	-96*	21µM*	?	23µM*
O=C(CNCc1ccccc1)Nc1cccc(Cl)c1Cl	-1%	0%	-12	12%	2%	-5%
COc1cc2c(cc1OC)[C@H](C)N(C(=O)NCc1ccccc1)CC2	21µM*	23µM*	20	7.3µM*	10%	?
CN1CCN(C2=Nc3c(Cl)cc(Cl)c4cccc2c34)CC1	-6%	?	-53*	21µM*	-16%	-10%
CCc1noc(C)c1C(=O)NCCN1C(=O)S/C(=C\c2ccc(OC)cc2)C1=O	0%	23µM*	-23	16µM*	-10%	2%
CC(C)(C)CC(=O)N1CC[C@@H](CC(=O)O)[C@@H](CCN2CCN(c3ccccn3)CC2)C1	.	.	.	.	7%[176 µM]	.
O=C(N/N=C/c1ccc(-c2cccc([N+](=O)[O-])c2)o1)[C@H]1C[C@@H]1c1ccccc1	-2%	29µM*	-20	16µM*	-20%	4%
O=C(CSc1nnc2c(Cl)cc(C(F)(F)F)cn12)N(Cc1ccccc1)Cc1ccccc1	-7%	-74%	-29	21µM*	8%	-26%
CCOC(=O)Cc1csc(NC(=O)NC2(C(F)(F)F)Oc3cc(Cl)c(Cl)cc3O2)n1	-29%	23µM*	17	?	0.63µM*	?
Cc1nc2ccccc2nc1CS(=O)(=O)C(C)C(=O)N1CCCC1 (configuration not stated)	.	.	.	.	-4%	.
SMILES	HT1080 IDH1KD tx	TDP1 cell CPT	IL-1B inflam inh	DT40 TDP1 no CPT	12-LOX inh	HT1080NT lethal
CCSc1nnc(NC(=O)c2ccc3ccccc3n2)s1	-16%	18µM*	8	?	2%	-14%
O=C(CCc1ccccc1)NCCc1c[nH]c2ccccc12	.	.	.	.	8%	.
CC1(C(=O)Nc2cnc3ccccc3c2)CCN1Cc1ccc2c(c1)OCCO2 (configuration not stated)	1%	?	0	?	-20%	13%
Cn1sccc1=O	?	2.9µM*	-53*	2.9µM*	-3%	?
COc1ccc(/C(N)=N/OC(=O)c2c(-c3ccccc3Cl)noc2C)cc1OC	16µM*	21µM*	-91*	?	11%	?
Cc1cccc(N2CCN(C(=O)C3CCN(S(=O)(=O)c4ccc5c(c4)oc(=O)n5C)CC3)CC2)c1C	.	4.6µM*	.	3.7µM*	-4%	.
Cn1nc(-c2ccccc2F)c2cc(C(=O)NCCc3ccc(Cl)cc3)sc21	.	?	.	16µM*	2%	.
Cc1cccc(C)c1C(O)c1ncc(-c2cccc3ccccc23)[nH]1 (configuration not stated)	?	21µM*	-11	16µM*	2%	?
CCN(CC)C(=O)CSc1ncnc2sc(-c3ccccc3)cc12	-18%	?	0	?	-14%	-6%
COc1ccc(NC(=O)CSc2nncn2Cc2ccco2)cc1	.	.	.	.	2%	.
Cc1ccc(C(=O)N/N=C\c2ccc(-c3ccc(Cl)c(Cl)c3)o2)cn1	18µM*	?	?	?	0%	16µM*
O=C(CC1N=C2c3ccccc3N=C(SCc3ccccc3F)N2C1=O)NCc1cccs1 (configuration not stated)	.	?	.	18µM*	-1%	.
NC(=O)C(c1ccc(Br)cc1)c1ccc(C(=O)c2ccccc2)cc1 (configuration not stated)	?	?	-91*	15µM*	9%	?
COc1cccc(C(C)(O)c2nc(-c3ccc4ccccc4c3)cs2)c1 (configuration not stated)	?	?	28	?	-5%	?
O=C(NC1CCCCC1)C(c1ccc(C(F)(F)F)cc1)n1c(=O)c(-c2ccco2)nc2ccccc21 (configuration not stated)	-16%	1.6µM*	-9	?	?	-22%
